Results filed as inconclusive are left out. A call without a number means that no potency is given here. Unmarked numbers belong to inactive results. Active and inactive are the calls of the source. Unless noted, calls follow the shape of the dose curve; as a rule, active = well fitted curve in the direction sought with a large enough effect in the repeat runs; inconclusive = weak or mixed curves; inactive = no such curve, though single readings can be large; an effect the other way counts as inactive or inconclusive.
Tests used:
[1] = qHTS assay to identify small molecule agonists of the NFkB signaling pathway (AID 1159509; active = well fitted curve in the direction sought with a large enough effect in the signal ratio in the repeat runs, not every such curve was filed as active; the % refers to the signal ratio)
In short: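 ME-180 NFkB-bla, 2,000 cells/well, overnight plating; cpd pinned in DMSO, 5 h 37 C; B/G FRET substrate 1.5 h RT; ex 405, em 460/530 nm.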

[2] = qHTS assay to identify small molecule agonists of the NFkB signaling pathway - cell viability counter screen (AID 1159515; calls by dose curve; also: nearly all actives have a fitted effect of over 55% in size)
In short: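 NFkB-bla ME-180 cells, 2,000/well, plated overnight at 37 C; compound added for 5 hr at 37 C. Viability read in the same wells as the bla reporter, by CellTiter-Glo luminescence after 30 min at room temperature.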

[3] = qHTS assay to identify small molecule agonists of the endoplasmic reticulum stress response signaling pathway - cell viability counter screen (AID 1159517; calls by dose curve;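 also: HeLa cells carrying an ER stress response element beta-lactamase reporter; nearly all actives have a fitted effect of over 50% in size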)
In short: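 CellTiter-Glo was added to wells already read for beta-lactamase FRET, and luminescence was recorded 30 min later. Cells: ESRE-bla HeLa, 1,500 per well, compound exposure 5 hr at 37 C.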

[4] = biological target: Nuclear receptor ROR-gamma (Homo sapiens) (UniProt P51449); assay: qHTS assay to identify small molecule antagonists of the retinoid-related orphan receptor gamma (ROR-gamma) signaling pathway (AID 1159521; also: nearly all actives have a fitted effect of over 50% in size; also: potency is read from the fitted curve at half-maximal effect)
In short: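 CHO cells expressing RORγ under a TET-on promoter, luciferase under RORE control. Dox 1 uM final, 16 h; compounds added 2 h prior. Luminescence decrease measured.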

[5] = qHTS assay to identify small molecule agonists of the AP-1 signaling pathway - cell viability counter screen (AID 1159525; calls by dose curve; also: nearly all actives have a fitted effect of over 55% in size; also: potency is read from the fitted curve at half-maximal effect)
In short: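 ME-180 AP-1-bla, 2500 cells/well, Opti-MEM + 0.5% dialyzed FBS; overnight 37 °C; cpd 15-pt titration, 5 h 37 °C; CellTiter-Glo 30 min RT; luminescence read; normalised to TOAB and DMSO controls.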

[6] = qHTS assay to identify small molecule antagonists of the retinoid acid receptor (RAR) signaling pathway - cell viability counter screen (AID 1159551); also: nearly all actives have a fitted effect of over 35% in size; also: potency is read from the fitted curve at half-maximal effect
In short: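 C3RL4 RARE-luciferase cells, 1,000/well, incubated overnight, then dosed with compound plus 1 uM retinol (final). After 6 hr at 37 C, viability read by CellTiter-Glo ATP luminescence following 30 min at room temperature.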

[7] = qHTS assay to identify small molecule agonists of the retinoic acid receptor (RAR) signaling pathway (AID 1159553); conditions: C3RL4 RARE luciferase reporter, agonist, 6 h; activation: at 73.3 µM (top of the series); also: potency is read from the fitted curve at half-maximal effect
In short: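 C3RL4 RARE-luciferase cells were seeded at 1,000/well and grown overnight at 37 C, then exposed to compounds for 6 hr at 37 C, 5% CO2. Luciferase reagent was added and luminescence was read after 30 min at room temperature.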

[8] = qHTS assay to identify small molecule agonists of the vitamin D receptor (VDR) signaling pathway - cell viability counter screen (AID 743224); also: nearly all actives have a fitted effect of over 50% in size; also: potency is read from the fitted curve at half-maximal effect
In short: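 VDR-bla cells, 4 h after plating, exposed to compounds for 16 h at 37C; viability then read in the same wells as CellTiter-Glo luminescence after 30 min at room temperature, following the bla FRET read.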

[9] = qHTS assay to identify small molecule antagonists of the vitamin D receptor (VDR) signaling pathway - cell viability counter screen (AID 743225); also: nearly all actives have a fitted effect of over 50% in size; also: potency is read from the fitted curve at half-maximal effect
In short: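 Luminescent cell viability (CellTiter-Glo) in VDR-bla HEK 293T cells after 16 h compound exposure at 37C in the presence of 3 nM final 1-alpha,25-dihydroxy vitamin D3.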

[10] = qHTS assay to identify small molecule antagonists of the retinoid-related orphan receptor gamma (ROR-gamma) signaling pathway - cell viability counter screen (AID 1159520); also: nearly all actives have a fitted effect of over 50% in size; also: potency is read from the fitted curve at half-maximal effect
In short: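 Tet-on ROR gamma CHO cells (1,000/well) were plated 4 hr, given compounds in DMSO for 2 hr at 37 C, then induced with 1 uM final doxycycline for 16 hr. Viability was read as ATP by CellTiter-Glo luminescence after 30 min.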

[11] = qHTS assay to identify small molecule agonists of the RXR signaling pathway - cell viability counter screen (AID 1159529); also: nearly all actives have a fitted effect of over 50% in size; also: potency is read from the fitted curve at half-maximal effect
In short: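 Same-well viability check after the LiveBLAzer FRET read: CellTiter-Glo added, luminescence measured after 30 min at room temperature. Reporter HEK 293T cells had been treated with compounds for 16 hr following a 5 hr preincubation.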

[12] = qHTS assay to identify small molecule antagonists of the retinoic acid receptor (RAR) signaling pathway (AID 1159552; also: nearly all actives have a fitted effect of over 50% in size; also: potency is read from the fitted curve at half-maximal effect)
In short: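 Readout: luciferase luminescence, 30 min post-reagent at RT. Setup: C3RL4 RARE reporter cells, compounds plus retinol 1 uM final, 6 hr incubation at 37 C and 5% CO2.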

[13] = qHTS assay to identify small molecule agonists of the AP-1 signaling pathway (AID 1159526; calls by dose curve)
[14] = biological target: Retinoic acid receptor RXR-alpha (Homo sapiens) (UniProt P19793); assay: qHTS assay to identify small molecule agonists of the RXR signaling pathway (AID 1159527; calls by dose curve; also: nearly all actives have a fitted effect of over 35% in size; also: potency is read from the fitted curve at half-maximal effect)
In short: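 Beta-lactamase reporter assay, agonist format. Engineered HEK 293T line, charcoal-stripped FBS at 2%, overnight (16 hr) exposure, fluorescence at 460 and 530 nm after 405 nm excitation.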

[15] = qHTS assay to identify small molecule agonists of the estrogen related receptor (ERR) signaling pathway (AID 1224820)
In short: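 Cells: ERR line from NTP, 2,000/well. Pre-incubation 6 h, 37 C/5% CO2. Compound (DMSO) pin transfer, 18 h 37 C. One-Glo, 30 min RT, luminescence.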

[16] = system: estrogen-related receptor alpha (ERRalpha) with PGC-1alpha coactivator, human; assay: qHTS assay to identify small molecule antagonists of the estrogen related receptor signaling pathway with the pleiotropic PPARgamma coactivator (PGC) (AID 1224821; calls by dose curve)
In short: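 Luminescent read-out (One-Glo, 30 min at room temperature) following 18 h treatment of PGC/ERR cells at 37 C with compounds delivered in DMSO. Cells had settled 6 h at 37 C/5% CO2 before dosing.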

[17] = qHTS assay to identify small molecule agonists of the estrogen related receptor signaling pathway with the pleiotropic PPARgamma coactivator (PGC) (AID 1224823)
In short: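 Steps: plate PGC/ERR cells at 2,000 cells/well; incubate 6 h, 37 C/5% CO2; pin-transfer compounds (DMSO); incubate 18 h, 37 C; add One-Glo; 30 min RT; read luminescence.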

Sequence of Retinoic acid receptor RXR-alpha (Homo sapiens) (P19793 whole entry, looked up): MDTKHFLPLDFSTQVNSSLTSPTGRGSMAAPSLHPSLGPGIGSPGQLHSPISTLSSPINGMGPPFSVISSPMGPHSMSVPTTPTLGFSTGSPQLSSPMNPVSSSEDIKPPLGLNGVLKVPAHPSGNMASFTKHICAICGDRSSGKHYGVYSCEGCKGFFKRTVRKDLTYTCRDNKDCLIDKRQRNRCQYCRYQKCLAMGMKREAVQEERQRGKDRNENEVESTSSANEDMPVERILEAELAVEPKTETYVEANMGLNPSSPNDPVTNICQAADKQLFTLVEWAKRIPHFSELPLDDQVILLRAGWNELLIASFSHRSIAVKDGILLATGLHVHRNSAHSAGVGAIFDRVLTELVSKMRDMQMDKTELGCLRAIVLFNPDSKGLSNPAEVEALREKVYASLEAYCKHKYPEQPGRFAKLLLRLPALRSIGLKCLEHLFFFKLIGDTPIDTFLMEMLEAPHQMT

Compound | Potency [1] | Potency [2] | Potency [3] | Potency [4] | Potency [5] | Potency [6] | Potency [7] | Potency [8] | Potency [9] | Potency [10] | Potency [11] | Potency [12] | Potency [13] | Potency [14] | outcome [15] | outcome [16] | outcome [17]
C/C=C\C/C=C/CCCCCCCCOC(C)=O | inactive | inactive | inactive | inactive | inactive | inactive | inactive | – | – | – | – | – | – | – | – | – | –
CCCCCCCCCCCCCCN(CCO)CCO | inactive | inactive | inactive | 30.6 µM (active) | 54.9 µM (active) | 61.1 µM (active) | – | 24.5 µM (active) | 43.6 µM (active) | 61.1 µM (active) | 21.9 µM (active) | 30.6 µM (active) | – | – | – | – | –
CCC(C)COC(=O)CC(C)C (stereo unspecified) | inactive | inactive | inactive | – | – | inactive | inactive | inactive | – | inactive | – | inactive | inactive | – | – | – | –
O=Cc1c2ccccc2c(Cl)c2ccccc12 | inactive | inactive | inactive | – | – | inactive | inactive | – | inactive | inactive | – | inactive | – | – | – | – | –
COc1ccc(OC(=O)N(CC(=O)O)Cc2ccc(OCCc3nc(-c4ccccc4)oc3C)cc2)cc1 | inactive | inactive | inactive | – | inactive | inactive | – | inactive | – | inactive | inactive | – | inactive | – | – | – | –
O=C1c2ccccc2C(=O)c2c(O)c(O)cc(O)c21 | inactive | inactive | inactive | inactive | – | – | inactive | inactive | inactive | – | inactive | – | inactive | – | – | – | –
O=C1NCCN1CCO | inactive | inactive | inactive | – | inactive | inactive | inactive | inactive | inactive | inactive | inactive | – | inactive | inactive | – | – | –
c1csc(SSc2cccs2)c1 | inactive | inactive | inactive | 24.3 µM (active) | inactive | – | – | – | inactive | – | 38.9 µM (active) | – | – | – | – | – | –
O=C(Nc1cccc2c(=O)cc(-c3nn[nH]n3)oc12)c1ccc(OCCCCc2ccccc2)cc1 | inactive | inactive | inactive | – | – | inactive | inactive | – | – | inactive | inactive | inactive | – | inactive | – | – | –
CCCCCC[C@@H](O)C/C=C\CCCCCCCC(=O)O | inactive | inactive | inactive | – | – | inactive | – | inactive | – | inactive | 38.9 µM (active) | – | – | 49 µM (active) | – | – | –
CC(=O)Oc1ccc([N+](=O)[O-])cc1CCl | inactive | inactive | inactive | inactive | inactive | inactive | 68.6 µM (active) | inactive | – | – | inactive | inactive | inactive | inactive | – | – | –
O=C1c2ccccc2C(=O)C1c1nc2ccccc2c(Br)c1O | inactive | inactive | inactive | inactive | inactive | inactive | 24.3 µM (active) | inactive | – | inactive | inactive | inactive | – | inactive | – | – | –
NNC(=O)CP(=O)(c1ccccc1)c1ccccc1 | inactive | inactive | inactive | – | inactive | inactive | inactive | – | – | inactive | inactive | inactive | inactive | inactive | – | – | –
COc1cc(Nc2c(C#N)cnc3cc(OCCCN4CCN(C)CC4)c(OC)cc23)c(Cl)cc1Cl | inactive | inactive | inactive | inactive | inactive | inactive | – | – | 19 µM (active) | – | 8.49 µM (active) | – | – | – | – | – | –
OC[C@H]1O[C@@H](n2cnc3c(=S)nc[nH]c32)[C@H](O)[C@@H]1O | inactive | inactive | inactive | – | inactive | – | – | – | 8.49 µM (active) | inactive | 2.13 µM (active) | – | inactive | – | – | – | –
CC1(C)O[C@@H]2C[C@H]3[C@@H]4C[C@H](F)C5=CC(=O)C=C[C@]5(C)[C@H]4[C@@H](O)C[C@]3(C)[C@]2(C(=O)CO)O1 | inactive | inactive | inactive | – | – | inactive | – | inactive | inactive | inactive | inactive | – | – | inactive | – | – | –
CCOc1ccc(Cc2nccc3cc(OCC)c(OCC)cc23)cc1OCC | inactive | inactive | inactive | 7.5 µM (active) | inactive | inactive | inactive | inactive | inactive | – | inactive | – | inactive | – | – | – | –
C[C@@]12CCC[C@H]1[C@@H]1CC[C@H]3C[C@@H](O)CC[C@]3(C)[C@H]1CC2 | inactive | inactive | inactive | 13.3 µM (active) | inactive | inactive | – | – | – | inactive | – | – | – | – | – | – | –
C=C(C)C(=O)OCCOCCOC(=O)C(=C)C | inactive | inactive | inactive | – | inactive | inactive | – | inactive | – | inactive | inactive | – | inactive | – | – | – | –
Cc1cscn1 | inactive | inactive | inactive | – | inactive | inactive | – | inactive | inactive | inactive | inactive | – | inactive | – | – | – | –
CCCCN(CCCC)C(C(N)=O)c1ccc(OC)cc1 (stereo unspecified) | inactive | inactive | inactive | – | – | inactive | – | – | inactive | inactive | inactive | – | inactive | inactive | – | – | –
COc1ccccc1Oc1c(NS(=O)(=O)c2ccc(C(C)(C)C)cc2)nc(-c2ncccn2)nc1OCCO | inactive | inactive | inactive | 18.8 µM (active) | inactive | inactive | inactive | – | inactive | inactive | inactive | inactive | – | – | – | – | –
CCCC(C(=O)OCCN(CC)CC)(c1ccccc1)c1ccccc1 | inactive | inactive | inactive | – | inactive | – | – | – | 19 µM (active) | inactive | – | – | – | – | inactive | inactive | inactive
CCOc1ccccc1O[C@H](c1ccccc1)[C@H]1CNCCO1 | inactive | inactive | inactive | inactive | inactive | inactive | – | inactive | inactive | inactive | inactive | – | – | inactive | – | – | –
